The full ranking holds about 68,000 sequences; the median of “fluorescence intensity (a.u.)” is about 9,100, and the highest 2% start at about 16,000. The sample as a whole holds a higher share of the highest values than the screen did.
These sequences were tested against OsWRKY34 (Oryza sativa, UniProt Q0JBA9 1-250) (assay: protein-binding microarray (RPBM); PBS, 2% BSA, 51.3 ng/ul salmon testes DNA, 50 uM zinc acetate, 200 nM TF, 25 C, 1 h; high values mean tight binding). Settings: protein: recombinant; tags: N-terminal polyhistidine and DsRed monomer fusion (pET32a); label: CyDye5-dUTP incorporated in the synthesized complementary strand; 3' TTTTT single-stranded linker to array surface; dsDNA, one strand shown.
How it was run: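 The binding signal for each feature is its fluorescence intensity in arbitrary units. An Axon 4000B scanner was used to read a custom Agilent array that had been made double-stranded with Cy5-dUTP primer extension, blocked with 2% BSA, incubated at 25 °C for 1 h with 200 nM protein in PBS, 2% BSA, salmon testes DNA and 50 µM zinc acetate, and washed. The protein was an N-terminal polyhistidine–DsRed transcription factor fusion from E. coli BL21-CodonPlus, purified on Ni–NTA.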

Sequence of OsWRKY34 (Q0JBA9 entry or part of it): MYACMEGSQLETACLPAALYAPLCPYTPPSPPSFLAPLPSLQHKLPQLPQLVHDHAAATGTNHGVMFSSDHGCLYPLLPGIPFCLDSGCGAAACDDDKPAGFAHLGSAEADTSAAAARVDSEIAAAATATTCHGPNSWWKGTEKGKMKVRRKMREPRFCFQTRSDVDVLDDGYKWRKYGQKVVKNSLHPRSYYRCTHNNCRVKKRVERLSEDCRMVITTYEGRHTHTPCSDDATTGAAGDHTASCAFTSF

Sequence	binding signal
TCGGTCGGGTCGGGTCGGGTCGCGTCGCGTGGGCTGCATGCGGAGTCACCTAGTGCAG	12200 fluorescence intensity (a.u.)
GGAGGTCAGGATTGTTGTGGTGGGGAATTGGAGGGAAATGCGGAGTCACCTAGTGCAG	19600 fluorescence intensity (a.u.)
GTACGACAGTAGTTGTTTTTCTCGCTTTTGATTTTGAGTCCGGAGTCACCTAGTGCAG	8560 fluorescence intensity (a.u.)
TTCACTTTCACCTCGCCGTCTTGGTTGTCTTGCCGTCTTTCGGAGTCACCTAGTGCAG	20200 fluorescence intensity (a.u.)
GGAGGTGGAAAATCTTTGTTTTTTTCCTGGTTACGATCTCCGGAGTCACCTAGTGCAG	9150 fluorescence intensity (a.u.)
AAGTGGGTGAGTCCAATAGGTGTGCACGTGAGGGGAGGGGCGGAGTCACCTAGTGCAG	10500 fluorescence intensity (a.u.)
ATCAATCTATTAGAATACTTATTACTGTATCTACTTATGTCGGAGTCACCTAGTGCAG	8690 fluorescence intensity (a.u.)
CCCTAAATATTTGACGCCGTTGACTTTTTTAAATATGTTTCGGAGTCACCTAGTGCAG	27300 fluorescence intensity (a.u.)
TACATGTTTGACTTTGACTTGGTTTTTGGATATTTCATTTCGGAGTCACCTAGTGCAG	9170 fluorescence intensity (a.u.)
CTCCCGTGTCCCATTTAAAACCTTCTTCTTCTTCTTCGCTCGGAGTCACCTAGTGCAG	8650 fluorescence intensity (a.u.)
CGGTGGACTGGTGGTTTTTGCGGGGTTGCAGAATTTGGTGCGGAGTCACCTAGTGCAG	9390 fluorescence intensity (a.u.)
ACTTTTCGCTTTTTATATTTGCATAATTTTTTTCAATAAGCGGAGTCACCTAGTGCAG	8150 fluorescence intensity (a.u.)
GCAAGATCTCCATGATGCGACAGCTCTACCGTTACAATTACGGAGTCACCTAGTGCAG	8100 fluorescence intensity (a.u.)
GCGGTGGAGGGCCGGCGGAGAGGGGAGCAGCGGTGGAGGGCGGAGTCACCTAGTGCAG	11000 fluorescence intensity (a.u.)
TGTTTGCTTATTACTATTTTTTTTGGGGCGGGAAATTAAACGGAGTCACCTAGTGCAG	14100 fluorescence intensity (a.u.)
AGGAGGGGTATTGTTGCTAATCTTGATTGTTTTACTCTTGCGGAGTCACCTAGTGCAG	17000 fluorescence intensity (a.u.)
CCTCGGCTCCCATCCACTACCGTTTGCTACTCCGGCGCCGCGGAGTCACCTAGTGCAG	10600 fluorescence intensity (a.u.)
GCGCCGTTGTTCTTCCTGCCACATCCATCCTGGTGAGCACCGGAGTCACCTAGTGCAG	12700 fluorescence intensity (a.u.)
GGCTTTAATTGATCACTATGAATACTTGGCTTGTTGTCATCGGAGTCACCTAGTGCAG	9040 fluorescence intensity (a.u.)
TGATTTTTTAGGGAGGGGTGGTTAGTATAAGAGGGTTTTCCGGAGTCACCTAGTGCAG	20000 fluorescence intensity (a.u.)
GAGGTAGTGGTTTAGAGGAGGAGGCGGAGAAGAGGAGGGACGGAGTCACCTAGTGCAG	9020 fluorescence intensity (a.u.)
CACTCCGCTGCCGCCCGCCGGAAGGGGAGGGGAGGAGGGGCGGAGTCACCTAGTGCAG	11700 fluorescence intensity (a.u.)

Sequence	binding signal
TTGCTCTTGTTAATGTTTGGCTTTCTTCTTCTTCTGCTGCCGGAGTCACCTAGTGCAG	8600 fluorescence intensity (a.u.)
ATGTCACCAAGCGGTATAGGTCTGAATGTATTGATGTGCCCGGAGTCACCTAGTGCAG	9370 fluorescence intensity (a.u.)
TAGCTGTTTGGTCTTGCTGGTGGTGGTGGGTGAGTGTTGGCGGAGTCACCTAGTGCAG	11200 fluorescence intensity (a.u.)
GGTCTCAGGTTGTCACTTTTCTATCCAGATTTATCGTAGTCGGAGTCACCTAGTGCAG	8110 fluorescence intensity (a.u.)
CAGTCTGTCTTGGTCTCTTTGTTCAGTCATGGTCTCTCTTCGGAGTCACCTAGTGCAG	19000 fluorescence intensity (a.u.)
TTGTTGGCAAGTTTCTTCCCTTGTCTCTCTCTTGTGAGACCGGAGTCACCTAGTGCAG	8700 fluorescence intensity (a.u.)
TAAAACTAGTCATCCCTTCATTTTATATTATAAGTTGTTTCGGAGTCACCTAGTGCAG	8290 fluorescence intensity (a.u.)
AATGGTGCAATACAATTTCAAGCGTATCACTGTTGTTCCTCGGAGTCACCTAGTGCAG	9720 fluorescence intensity (a.u.)
CCCTATCGAACGACCACCGAAACCATCATCATTCATCACCCGGAGTCACCTAGTGCAG	9470 fluorescence intensity (a.u.)
TCTTGCAATCTTGATCGATAGTCTCCTCCATCTTCTTCGTCGGAGTCACCTAGTGCAG	8680 fluorescence intensity (a.u.)
CGTTGACTTTTTTTCAACGTTTAATAATTTATCTTATTCACGGAGTCACCTAGTGCAG	12900 fluorescence intensity (a.u.)
GAAATGAGGGGTGGGATTGGGATTGGGATTGGAAAATGAACGGAGTCACCTAGTGCAG	11800 fluorescence intensity (a.u.)
GCGATGTCGGTGTGTGGGTGGTGGTATATTTTTCCTTTTTCGGAGTCACCTAGTGCAG	18000 fluorescence intensity (a.u.)
GTGGAGGGGCGGCGTTGGGCAGAGGGGCGGCACGGGTGAACGGAGTCACCTAGTGCAG	12800 fluorescence intensity (a.u.)
GTGCCTAACAATCTGCTGCTTTTTACCCGCCAAGTATCTTCGGAGTCACCTAGTGCAG	8180 fluorescence intensity (a.u.)
CTTCTCCTCTAGTCTGTGGTTGGCTGGCGATGGTGGCTTGCGGAGTCACCTAGTGCAG	8820 fluorescence intensity (a.u.)
AGTACTACTACTACTACATACAGCTGCCTTTGCTTAGCTCCGGAGTCACCTAGTGCAG	9580 fluorescence intensity (a.u.)
TGTATCTCAAATTCTTTCAGTTGGTTTTGTGCTCTTTTTACGGAGTCACCTAGTGCAG	8920 fluorescence intensity (a.u.)
CAAAGTTGTGTGTTGTGAAGTGTGAAGGAGAGCTCTATTTCGGAGTCACCTAGTGCAG	8610 fluorescence intensity (a.u.)
TTTTTACAACCCTGCGATTCAGATAGACCTTACCATTTTTCGGAGTCACCTAGTGCAG	8940 fluorescence intensity (a.u.)
TCTGAAGATGAGAGAGAGCTCACAGTTTATGGTTTTTGTACGGAGTCACCTAGTGCAG	8830 fluorescence intensity (a.u.)
GAGTGCCTATTCAATTGCCTTTTGTTTGTCAACGTTTCTCCGGAGTCACCTAGTGCAG	8080 fluorescence intensity (a.u.)

Sequence	binding signal
TTGTGTTTGGGCGGGAGAATTTTTGGGGATAGATTTGCGCCGGAGTCACCTAGTGCAG	18500 fluorescence intensity (a.u.)
CTGGTCGTCGCTGCTCCGCGTGCCGGTCGGGGTGGGTGGGCGGAGTCACCTAGTGCAG	20100 fluorescence intensity (a.u.)
AGGCTCTATTGGTTTCTCCTCTGTACATACAGTAGTAGTCCGGAGTCACCTAGTGCAG	8640 fluorescence intensity (a.u.)
TTCAGTTTTTGCTTGCAACGTTTGACCACTCGTCTTATTCCGGAGTCACCTAGTGCAG	15600 fluorescence intensity (a.u.)
ATGGCGTTTGGGTTTGGCTCGGGTTGATCTGGATAAGGGACGGAGTCACCTAGTGCAG	9020 fluorescence intensity (a.u.)
TAATGTATAACGCCGTTAACTTTTTAACAAACGTTTGACCCGGAGTCACCTAGTGCAG	8430 fluorescence intensity (a.u.)
GTCGAGGCGGCGGCGGCGGGGCGCGGAGTGAGGTGGGTGCCGGAGTCACCTAGTGCAG	8640 fluorescence intensity (a.u.)
AGACGGAGGAGGACAAGGACATAGGGGAGGAGGGGCGAGGCGGAGTCACCTAGTGCAG	9530 fluorescence intensity (a.u.)
GTCCGTCTTGTTTTCTCCTGCGTCACAATTGTCCCGTATTCGGAGTCACCTAGTGCAG	18500 fluorescence intensity (a.u.)
ATTGGATGTTAAGTTGTGTTTTTGCTGTTTCATGGTTTTACGGAGTCACCTAGTGCAG	11400 fluorescence intensity (a.u.)
AGACCGTTGACTTGACTAGTCCACTCCTCTTTCACACGTACGGAGTCACCTAGTGCAG	12100 fluorescence intensity (a.u.)
CCACACCACAGTCGCCTCTCTCCTCTTTCACCGAGAAGCGCGGAGTCACCTAGTGCAG	8150 fluorescence intensity (a.u.)
CTGTTGACTTTTTCTTATATGTTTGACCATTCGTCTTATTCGGAGTCACCTAGTGCAG	24600 fluorescence intensity (a.u.)
TTGGGAGGGATGGGGCGGTGGTTAGGGGATGAGCGGAGGACGGAGTCACCTAGTGCAG	13200 fluorescence intensity (a.u.)
GCCTCTGCCCATCGCATCGATCCCCGCCGTCCCTCCACCCCGGAGTCACCTAGTGCAG	11000 fluorescence intensity (a.u.)
GGTGCTCCGCCTCCCGGGGCAGGGTTTCAAGAGGGTGGGTCGGAGTCACCTAGTGCAG	10700 fluorescence intensity (a.u.)
GTGGCCGGCGGCGTTCGGGCGTGGGCGGGGAGGCCGGATCCGGAGTCACCTAGTGCAG	13700 fluorescence intensity (a.u.)
TCAAAATATTTGACACCGTTGACTTTTTAGGACGTGTTTACGGAGTCACCTAGTGCAG	24900 fluorescence intensity (a.u.)
ACTGGCTTTGCTATGATCTTTTGCTATCGCCCAACCGTTACGGAGTCACCTAGTGCAG	8690 fluorescence intensity (a.u.)
TTGACTTTTTAGCACATGTTTGACCGTTCGTCTTATTCAACGGAGTCACCTAGTGCAG	8480 fluorescence intensity (a.u.)
TCTCACTCTCTCACACACACACTCTCTCTCTCTGCTAGCTCGGAGTCACCTAGTGCAG	9820 fluorescence intensity (a.u.)
ATAGGTAGATTGTTGGTGATGCTCTAAGGGTGGGTTTTGACGGAGTCACCTAGTGCAG	13400 fluorescence intensity (a.u.)

Sequence	binding signal
TGGATGGCCTTTTGTCTCTTTGTATATTATATATTTAGTTCGGAGTCACCTAGTGCAG	8260 fluorescence intensity (a.u.)
AAGCCAACCCAACCCGCACCTTCTCGCTGCTTCTACTACTCGGAGTCACCTAGTGCAG	13100 fluorescence intensity (a.u.)
TGCTCTTTTTTTCTTGATTATAACCTTCCGGGGTAGTTTTCGGAGTCACCTAGTGCAG	8720 fluorescence intensity (a.u.)
TCCGCCGCCGTCTCCGCCGCCTCCAGCCATCGATCCCGGCCGGAGTCACCTAGTGCAG	8250 fluorescence intensity (a.u.)
AAAAATATTTGACAGCGTTGACTTTTTAGTGCGTATTTGACGGAGTCACCTAGTGCAG	42800 fluorescence intensity (a.u.)
ACCTTTCTCACTACACGCCATTCCGCTCGCGTCCAATTGTCGGAGTCACCTAGTGCAG	10100 fluorescence intensity (a.u.)
TTAAAAAACATTGTACCACAAGTAGCAACAAATTAATGCTCGGAGTCACCTAGTGCAG	26900 fluorescence intensity (a.u.)
TACTTCCTTTGTCCCTAAATATTTGATGCCGTTGACTTTTCGGAGTCACCTAGTGCAG	23900 fluorescence intensity (a.u.)
ATACGAGCCAAAGACCGTTGACAAGCTAGTCAACAGTCATCGGAGTCACCTAGTGCAG	8910 fluorescence intensity (a.u.)
ACTTTGTAGCCCAATAACCACTATTTGATTCAACAGGTTTCGGAGTCACCTAGTGCAG	9900 fluorescence intensity (a.u.)
GTCTTCTCTGTTCTTCTTCAGATGGCGAAAGCTCTCACCACGGAGTCACCTAGTGCAG	10400 fluorescence intensity (a.u.)
TTTTCAACCTTATATTGTCATTGTCCGTCAACTTGGCTTGCGGAGTCACCTAGTGCAG	8970 fluorescence intensity (a.u.)
CACTCTGCCTCACCTCACCTCACCTCACGTCCTCACCTCCCGGAGTCACCTAGTGCAG	10300 fluorescence intensity (a.u.)
TTTTTTTGCTTTTTCACTATTTTTTTATTTTGACGGACGACGGAGTCACCTAGTGCAG	9300 fluorescence intensity (a.u.)
CTAGCTCACACACAATTGCATACACCTAGCTCAAAAGCCTCGGAGTCACCTAGTGCAG	9080 fluorescence intensity (a.u.)
TATATATATTTATCACCGGTTTATTTTGGTCTGGTCTTTTCGGAGTCACCTAGTGCAG	13000 fluorescence intensity (a.u.)
CCAATTCGCCATCCGTCTGTCGACCGCATCTTAATATCCGCGGAGTCACCTAGTGCAG	17400 fluorescence intensity (a.u.)
CCCTCCGTTTCAAAATGTTTGACACCGTTGACTTTTTAATCGGAGTCACCTAGTGCAG	14900 fluorescence intensity (a.u.)
GAGTAGTAAGTTATATCCCTCAACCATTTCACTTCACACACGGAGTCACCTAGTGCAG	9600 fluorescence intensity (a.u.)
CTGCTCTAACTGAAGTGCCAGGTGACTTGCTTGGTTGGTTCGGAGTCACCTAGTGCAG	18300 fluorescence intensity (a.u.)

— paper PMC7819943, “Rice protein-binding microarrays: a tool to detect cis-acting elements near promoter regions in rice”
